This is an account of results in PubChem BioAssay AID940 (Emory University Molecular Libraries Screening Center, 2007).

In all, about 260,000 compounds went through this assay and about 2,200 (0.85%) were called active. The list comes from a sample in which actives are over-represented; it also holds similar structures and randomly drawn compounds. Unmarked numbers belong to inactive results.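 How the source made its calls: active means compounds whose cAMP rise, as percent of the full-agonist control response, exceeds 60; inactive means the rest.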

The target in this assay is Prostaglandin E2 receptor EP2 subtype (Homo sapiens) (UniProt P43116). Nature of the assay: modulation of human EP2 prostaglandin signaling – cell-based, HTRF cAMP, PGE2 stimulation, primary screen (AID 940).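 Further: rat C6 glioma line stably carrying human EP2 under a CMV promoter; the protocol text gives 20 µM as final concentration; 100% = response of wells given 1 µM PGE2.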 The settings on record: EP2-expressing cells, cAMP HTRF FRET, PGE2 co-stimulation; at 25 µM; active compounds read high. A general note: In TR-FRET formats the signal depends on donor and acceptor labels being close together.
Prostaglandin E2 receptor EP2 subtype (Homo sapiens), sequence (P43116 whole entry, looked up): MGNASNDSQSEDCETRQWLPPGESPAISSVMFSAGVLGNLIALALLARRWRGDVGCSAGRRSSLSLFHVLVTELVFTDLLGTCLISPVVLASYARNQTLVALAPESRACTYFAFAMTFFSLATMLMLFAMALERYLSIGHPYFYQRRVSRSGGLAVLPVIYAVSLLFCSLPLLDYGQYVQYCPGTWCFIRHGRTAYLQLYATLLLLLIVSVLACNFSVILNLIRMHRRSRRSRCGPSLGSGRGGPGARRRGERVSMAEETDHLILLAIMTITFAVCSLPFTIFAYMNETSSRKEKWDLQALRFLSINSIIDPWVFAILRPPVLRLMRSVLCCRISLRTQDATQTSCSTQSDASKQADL
Consider `CC1Cc2ccccc2N1C(=O)c1cc2sccc2n1Cc1ccccc1` (stereo unspecified), for which the induction was 54.1%.
The result for `CCOC(=O)c1sc2nc(C)[nH]c(=O)c2c1C` reads 15.6%; that for `Cc1ccc2c(c1)C(=O)CC1(CCN(C(=O)N3CCOCC3)CC1)O2`, -15.2%.
As for `Cc1cccc(C(=O)Nc2ccccc2N2CCN(c3ccc(F)cc3)CC2)c1`, the figure is 49.9%; as for `Cc1cc(C)c2cc(C(c3nnnn3C(C)(C)C)N3CCCc4ccccc43)c(=O)[nH]c2c1` (stereo unspecified), 26.2%.
As for `CCCc1nc(SCC(=O)Nc2ccc(S(=O)(=O)N(C)C)cc2)c2ccccc2n1`, the figure is 0.33%.
For `CC1(C)C2CCC1(C)C(OC(=O)c1ccc(O)cc1)C2` (stereo unspecified), the induction was 67.5% (active).
For `O=C(COC(=O)c1cccc(Br)c1)Nc1cccc2c1C(=O)c1ccccc1C2=O`, the induction was -14.5%.
Regarding `CCS(=O)(=O)N1CCN(c2nc3ccccc3s2)CC1`, the induction was -84.9%.
The result for `Nc1cc(-c2ccco2)nn(CC(=O)NCc2ccccc2)c1=O` reads 4.9%; that for `COc1ccc(N=Nc2ccc(O)c(P(=O)(c3ccccc3)c3ccccc3)c2)cc1`, 25.3%.
Turning to `Cc1cccc2cc(CN(Cc3cccs3)Cc3nnnn3C3CCCCC3)c(=O)[nH]c12`, the induction was 70.9% (active).
As for `CC(=O)Nc1ccc(NC(=O)CN2CCCC(C)C2)c(Cl)c1` (stereo unspecified), the figure is -9.9%; as for `CNc1ncnc2c1ncn2[C@@H]1O[C@H](CO)[C@H](O)C1O` (stereo partly specified), 15.2%.
The result for `CCOc1ccc(OCC)c(NC(=O)CSc2ncnc3sc(C)c(C)c23)c1` reads 40.1%.
With `CCOc1cccc(/C(O)=C2/C(=O)C(=O)N(CCN3CCOCC3)C2c2ccc(C)o2)c1` (stereo unspecified), the induction was -20%.
As for `COc1ccc2[nH]c(=O)c(CN(CCCO)C(=S)NCCCN(C)C)cc2c1`, the figure is -11.3%; as for `COc1cc(C2NC(=O)NC(C)=C2C(=O)Nc2ccc(C)cc2C)ccc1O` (stereo unspecified), 5.85%; as for `CCOc1ccc2[nH]c(=O)c(CN(Cc3ccccc3)Cc3nnnn3C3CCCC3)cc2c1`, -7.93%.
As for `CC(=O)Nc1c[nH]c(=O)[nH]c1=O`, the figure is -5.98%.
Take `COc1cc(/C=C/C(=O)N2c3ccccc3Sc3ccc(C(F)(F)F)cc32)cc(OC)c1OC`: the induction is 4.97%.
The result for `Cc1ccc(C(=O)c2c(NC(=O)c3ccncc3)sc3c2CCCC3)cc1` reads 68.7% (active); that for `CC(C(=O)N1CCC(n2nc(-c3ccco3)ccc2=O)CC1)c1ccccc1` (stereo unspecified), -23.1%.
As for `O=C(Nc1ccccc1N1CCN(C(=O)c2ccccc2)CC1)c1ccc2c(c1)OCO2`, the figure is -6.37%; as for `O=C(CCn1c(SCC(=O)c2ccccc2)nc2ccccc2c1=O)NCc1ccc(F)cc1`, 11.2%.
As for `CC1(C(=O)N(CC(=O)NCc2ccc(F)cc2)C2CCCC2)CC(=O)N=C2C=CC=CN21` (stereo unspecified), the figure is -9.59%; as for `CC1=CC(C)(C)N(C(=O)CSc2nnc(-c3ccccc3)o2)c2ccc(C)cc21`, 61.5% (active).
With `COc1ccc(CN(Cc2cc3c(cc2OC)OCO3)CC2CCCO2)c(OC)c1` (stereo unspecified), the induction was -3.15%.
The result for `COc1ccccc1N1N=C(c2cccs2)CC1c1ccccc1` (stereo unspecified) reads 38.4%; that for `CSc1nc(O)c(C2CCCCC2)c(=O)[nH]1`, -1.22%.
The result for `CCn1c(C)nnc1SCC(=O)Nc1ccc(Br)cc1` reads -1.86%.
On to `COC(=O)CSc1nc2c(c(C3CC=CCC3)c1C#N)CCC2` (stereo unspecified), for which the induction was 68.1% (active).
As to `CN(C)c1ccc(/C=N/N(Cc2ccccc2)c2ccccc2)cc1`, the induction is 23.9%.
On to `COc1cccc(NC(=O)C(C#N)Cc2cccnc2)c1` (stereo unspecified), for which the induction was 2.36%.
The result for `COc1cccc(CN2CCN(C(=O)CCn3nnc4ccccc43)[C@@H](C)C2)c1` reads -13.9%; that for `C/C=N/N(c1ccccc1)c1ccccc1`, 64.5% (active); that for `Cc1occc1-c1nn(C2CCN(S(=O)(=O)N(C)C)CC2)c(=O)o1`, -53%.
The result for `CC(C)NC(=S)N1CCN(C(c2ccccc2)c2ccccc2)CC1` reads 21.2%; that for `Cc1nn(C(C)C)c(C)c1CN(C)CCOc1ccccc1`, -30.9%; that for `O=c1cc(N2CCN(Cc3ccccc3)CC2)c(-c2ccccc2)n[nH]1`, -2.25%.
As to `CCCc1cc(-c2n[nH]c(=S)n2CC)c2ccccc2n1`, the induction is 20.9%.
As for `COC(=O)c1c(NC(=O)C(C)C)sc(C(=O)Nc2cc(C)ccc2C)c1C`, the figure is 62% (active); as for `Cc1c(CN(C)C(=O)CSc2nc(-c3cccs3)cc(C(F)(F)F)n2)cnn1C`, 9.94%.
Turning to `CN1c2ncccc2C(=O)NC12CCN(C(=O)Cn1ncc3ccccc3c1=O)CC2`, the induction is -10.6%.
The result for `CCCc1cc(-c2n[nH]c(=S)n2Cc2ccccc2)cs1` reads 87.8% (active); that for `CC1CCN(c2nc3c(c(=O)[nH]2)CCN(Cc2cn(CC(=O)O)c4ccccc24)C3)CC1`, -3.4%; that for `C#CCSc1nnc(-c2sc3ccccc3c2Cl)o1`, 40.2%.
As for `Oc1ccc(/C=N/N(Cc2ccccc2)c2ccccc2)cc1`, the figure is 67.5% (active); as for `CCCn1cnc2sc(C)c(-c3ccc(Cl)cc3)c2c1=O`, 36.5%.
The result for `Cn1c(COc2cccc3ccccc23)nnc1SCC(=O)Nc1ccccc1Cl` reads 5.15%.
For `NC(=O)C1CCN(Cc2nnnn2Cc2ccccc2)CC1`, the induction was 25.5%.
With `CC1CCCN(CC(=O)N2CCN(C(=O)CN3CCCC(C)C3)CC2)C1` (stereo unspecified), the induction was -44.2%.
For the compound `CCN1CCN(C(=O)[C@H]2C[C@@H](c3ccc(OC)c(OC)c3)NS(=O)(=O)N2C)CC1`, the induction was -8.26%.
As for `OC[C@H]1O[C@@H](n2cnc3c(N[C@H]4CC5CCC4C5)ncnc32)[C@H](O)[C@@H]1O` (stereo partly specified), the figure is 0.16%; as for `O=c1c2ccccc2c(-c2ccccc2)nn1Cc1ccccc1`, 66.7% (active); as for `CCSc1nnc(-c2cc3c(s2)-c2ccccc2CC3)o1`, 63.3% (active).
Consider `Cc1ccc2cc(CN(Cc3ccccc3)C(c3nnnn3C3CCCCC3)C(C)C)c(=O)[nH]c2c1C` (stereo unspecified), for which the induction was 45.6%.
As for `Cc1cccc2cc(CN(Cc3ccc4c(c3)OCO4)Cc3nnnn3C3CCCC3)c(=O)[nH]c12`, the induction was 42.4%.
The result for `COC(=O)Cn1c(C)nc2ccccc2c1=O` reads 6.77%.
As for `C=CCNC(=O)CSc1nc(-c2ccc(OC)cc2)cc(C(F)(F)F)n1`, the figure is -95.2%; as for `CNCC(O)c1ccc(O)c(O)c1` (stereo unspecified), 68.4% (active).
